In this experiment the target is Tyrosine-protein kinase Fgr (Homo sapiens) (UniProt P09769). The following applies: at 0.1 µM.
Chain of Tyrosine-protein kinase Fgr (Homo sapiens) (P09769 2-529 limits assumed): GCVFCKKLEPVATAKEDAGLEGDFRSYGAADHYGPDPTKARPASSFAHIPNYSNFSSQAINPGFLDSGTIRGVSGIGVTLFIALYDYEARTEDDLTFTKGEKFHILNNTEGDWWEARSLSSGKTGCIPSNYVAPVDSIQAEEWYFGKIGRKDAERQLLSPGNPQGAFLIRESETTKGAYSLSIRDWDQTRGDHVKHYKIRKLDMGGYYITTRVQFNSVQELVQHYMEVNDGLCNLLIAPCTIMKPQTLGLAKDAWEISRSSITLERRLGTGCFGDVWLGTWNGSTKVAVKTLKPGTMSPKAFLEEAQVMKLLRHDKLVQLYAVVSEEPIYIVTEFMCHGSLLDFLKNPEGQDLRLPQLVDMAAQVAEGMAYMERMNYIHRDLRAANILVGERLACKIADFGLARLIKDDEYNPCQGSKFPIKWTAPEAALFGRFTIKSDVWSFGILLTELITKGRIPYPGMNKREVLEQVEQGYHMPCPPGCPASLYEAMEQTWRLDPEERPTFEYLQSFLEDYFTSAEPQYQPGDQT
For `CS(=O)(=O)CCN(CC#N)Cc1ccc(-c2ccc3ncnc(Nc4ccc(OCc5cccc(F)c5)c(Cl)c4)c3c2)o1`, the inhibition came out at 0.96%.
The value for `CC(=O)Nc1cccc(C#Cc2cncnc2Nc2ccc(OCc3cccc(F)c3)c(Cl)c2)n1` was 4.5%.
The same measure for `COc1ccccc1Nc1ncc(-c2ccccc2)o1`: 5.21%.
On to `NS(=O)(=O)c1cccc(-c2ccc3c(NC(=O)C4CC4)n[nH]c3c2)c1`, for which the inhibition is -1.55%.
As to `Cc1nnc(-c2ccc(C)c(-c3ccc(C(=O)Nc4cccc(C#N)c4)cc3)c2)o1`, the inhibition came out at 4.67%.
With `COc1ccc(-c2nn3ncccc3c2-c2ccnc(Nc3ccc(Cl)c(C(F)(F)F)c3)n2)cc1`, the inhibition is 5.75%.
In the case of `O=C1NC(=O)C(c2ccc(Cl)cc2)=C1Nc1ccc(Cl)c(C(=O)O)c1`, the inhibition was 0.15%.
The value for `COC(=O)Nc1nc2cc(Oc3cccc(NC(=O)Nc4cc(C(F)(F)F)ccc4F)c3)ccc2[nH]1` was 1.17%.
Regarding `O=C1NC(=O)C(c2cccc(Cl)c2)=C1Nc1ccc(O)c(Cl)c1`, the inhibition is -2.2%.
Consider `CCCN1CCC=C(c2ccc(Nc3nc(Nc4ccccc4C(N)=O)c4cc[nH]c4n3)c(C)c2)C1`, for which the inhibition is -0.56%.
As for `Nc1nc(-c2ccc3c(c2)C(=Cc2cc(Br)c(O)c(Br)c2)C(=O)N3)cs1`, the inhibition was -0.02%.
The value for `O=C1NC(=O)C(c2ccccc2Cl)=C1Nc1cccc(O)c1` was 1.27%; that for `CCc1cccc(NC(=O)Nc2ccc(Oc3ccc4nc(NC(=O)OC)[nH]c4c3)cc2)c1` was 5.68%; that for `CC1=C(C(=O)Nc2ccc3[nH]ncc3c2)C(c2ccc3ccccc3c2)CC(=O)N1` (stereo not given) was 3.21%.
The same measure for `CS(=O)(=O)Nc1ccc(N/C=C2\C(=O)Nc3ccccc32)cc1`: 1.13%.

One may read the inhibition as the relative decrease from the control value, in per cent.

(Values after ChEMBL document CHEMBL1961873, “Compounds: GSK PKIS; Assays: Nanosyn kinase panel” (2012).)
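Note: reported values are mean percent inhibition of FGR.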
